# C8 TRAIL sens = caspase-8 TRAIL sensitization; NB7+C8 cells + TRAIL, ATPlite viability luminescence; inhibition (viability loss, TRAIL sensitization), % at 10 µM; 360,000 tested, 1% active; AID 624354;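 active means compounds causing at least 50% loss of cell viability in the single-dose screen, relative to plate controls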
# Platelet DG rel = modulates dense granule release in human platelets; human platelet-rich plasma, SFLLRN dense granule ATP release, luminescence; inhibition, %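 (compounds screened at 7.5 µM in platelet-rich plasma)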; 300,000 tested, 0.22% active; AID 1663;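 active means mean replicate score, as percent of positive control, at or above 50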
# STAT1 inh = inhibitors of IFN-gamma induced STAT1 signaling | inhibition, % at 5.5 µM | 200,000 tested, 0.35% active | NIH 3T3 STAT1-luciferase reporter, luminescence;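 active means inhibition above a set limit, the mean inhibition across all tested compounds plus 3 SD, cut at about 34% in these data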;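 further: 0% = IFN-gamma with DMSO and 100% = IFN-gamma with 300 µM nifuroxazide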
# PPC-1+TRAIL kill = compounds killing PPC-1 cancer cells with TRAIL present (potentiator screen, no TRAIL-free arm) | PPC-1 cells + TRAIL, ATPLite viability luminescence | cell killing (% activity), % at 4 µM or 5 µM | 220,000 tested, 0.41% active | AID 1443;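 active means cell killing above 50% in the first pass at 4 µM, then a duplicate retest at 5 µM averaging 50% or more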;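 further: plate controls were cells with TRAIL plus DMSO for no effect and medium-only wells lacking cells for full effect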
# STAT3 blocker = STAT3 signaling inhibition | U3A cells, IL-6 STAT3-luciferase reporter, luminescence; host cell line lacks STAT1 | inhibition, % at 5.5 µM | 190,000 tested, 0.89% active | AID 862;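 active means inhibition above the mean inhibition across all screened compounds plus 3 SD, cut at about 44% in these data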;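 further: 0% = DMSO only wells and 100% = 100 µM nifuroxazide control wells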
# An asterisk follows results filed as active; · = no result shown. Rows were chosen to be rich in hits. Some 1.6% of all compounds tested hit in one or more screens of this group.
SMILES,C8 TRAIL sens,Platelet DG rel,STAT1 inh,PPC-1+TRAIL kill,STAT3 blocker
CC(=O)Nc1cccc(-c2nc3ccccc3s2)c1,10,-1,-53,29,3
Cn1c(-c2ccc(Br)o2)nc2ccccc21,52*,14,-44,10,11
O=C(Nc1ccc(Oc2c(F)c(F)c(F)c(F)c2F)cc1)OC1CCN2Cc3ccccc3N=C12 (centres undefined),69*,-2,·,-17,·
CC(C)(C)c1ccc(/C=C2\SC(=O)N(CCNC(=O)c3cccc(S(=O)(=O)N4CCOCC4)c3)C2=O)cc1,58*,12,-16,15,17
Cc1ccc2c(c1)-c1nc3ccccc3cc1C2=NC1CCCCC1,51*,·,-80,25,-4
CCN(Cc1ccccc1)S(=O)(=O)c1ccc(C(=O)N(CCCN(C)C)c2nc3c(C)c(C)ccc3s2)cc1,48,-8,·,·,·
CCCC[n+]1ccn(C2=C([O-])c3ccccc3C(=O)/C2=N\S(=O)(=O)c2ccccc2)c1,51*,-1,5,0,0
Cc1ccc(F)c(S(=O)(=O)NC(=O)C2(C)CCN2C(=O)Cc2cccs2)c1 (centres undefined),1,·,·,·,·
CCS(=O)(=O)c1ccc2oc(Nc3ccccc3Br)nc2c1,21,27,·,20,·
CNS(=O)(=O)c1cccc(C(=O)OCC(=O)c2cc(C)n(CC3CCCO3)c2C)c1 (centres undefined),62*,·,·,·,·
COc1ccc(NC(=O)C2c3ccccc3OCC(=O)N2C2CC2)cc1 (centres undefined),-13,·,·,·,·
N/C(=N\OC(=O)/C=C/c1ccccc1Cl)c1ccccn1,31,15,43*,28,69*
Cc1ccc(C(=O)/C=C/Nc2ccccn2)cc1,82*,64*,84*,·,109*
Cc1ccc(/C(N)=N/OC(=O)c2ccc3ccccc3c2)cc1,90*,1,·,·,·
COc1ccc(-c2ccc(SCC(=O)Nc3cccc(C(C)=O)c3)nn2)cc1OC,26,2,-5,25,-22
Nc1ncnc2c1ncn2C1CCCO1 (centres undefined),-18,·,·,·,·
COc1ccc(-n2c(-c3ccc(Br)cc3)c[n+]3c2CCC3)cc1,34,4,21,8,22
O=C(CCl)Nc1c(C(=O)Nc2ccc3c(c2)OCCO3)oc2ccccc12,61*,-12,·,·,·
CC1(C(=O)NCc2ccc(Cl)cc2)CCN1C(=O)Cc1ccc(Cl)cc1Cl (centres undefined),3,·,·,·,·
Cc1sc(NC(=O)/C=C/c2ccc(C(C)C)cc2)c(C#N)c1C,19,-3,-2,4,4
O=C1C=C(c2ccccc2)C(=O)N1Nc1ccccc1,-16,61*,1,3,2
C/C(=N\NC(=O)c1ccncc1)c1cccc(NC(=O)c2ccc(C(C)(C)C)cc2)c1,80*,3,·,·,·
O=c1[nH]c(=O)n(Cc2ccco2)c2c1C(C(F)(F)F)(C(F)(F)F)N=C(c1ccc(F)cc1)N2,-8,-1,45*,20,51*
OCc1ccccc1-c1cnc2cccnn12,-2,·,·,·,·
CCOC(=O)c1ccc(NC(=O)c2nc[nH]c2C(=O)NCCCCNC(=O)c2[nH]cnc2C(=O)Nc2ccc(C(=O)OCC)cc2)cc1,46,·,·,·,·
SMILES,C8 TRAIL sens,Platelet DG rel,STAT1 inh,PPC-1+TRAIL kill,STAT3 blocker
CN(C)S(=O)(=O)c1ccc2nc(NC(=O)c3cccnc3)sc2c1,21,2,-27,27,-5
O=C(NCCO)c1cccc(-c2cnc3cccnn23)c1,-12,·,·,·,·
CCOc1ccc(Nc2nc(N(C)c3ccccc3)nc(N)c2[N+](=O)[O-])cc1,8,-22,·,·,·
COc1cccc(N=Nc2ccc3ccccc3c2O)c1,57*,16,·,·,·
O=C1C(=C2CCc3ccccc32)Cc2ccccc21,51*,·,·,·,·
Nc1ncnc2c1ncn2[C@@H]1O[C@H](CO)[C@@H](O)[C@H]1O,-11,81*,-4,10,0
CCOc1ccccc1C(=O)Nc1cccc(-c2ccc(N3CCOCC3)nn2)c1,48,3,·,·,·
Clc1ccc(-c2cc(-c3ccccc3)on2)cc1,18,·,·,·,·
Cc1ccc(-c2nc(-c3ccncc3)no2)c(Cl)c1,55*,2,·,·,·
CC1(c2nnnn2C2CCCC2)CCC(=O)N1c1ccc2c(c1)OCCO2 (centres undefined),0,·,·,·,·
Cc1ccc(-n2nnc(-c3cccnc3Cl)n2)cc1,61*,-1,-26,40,·
Oc1c(N=Nc2nn[nH]n2)ccc2ccccc12,45,·,·,·,·
COc1ccc(C(=O)Nc2ccc([N+](=O)[O-])cn2)c(OC)c1,53*,19,-53,17,1
COc1ccc(-c2cnc(C(O)c3ccc(CN4CCCCC4)cc3)[nH]2)cc1 (centres undefined),-18,·,·,·,·
O=C(Nc1ccc(NC(=O)c2ccco2)cc1)c1ccco1,3,16,·,·,·
CC1=C(C(=O)N(C)C)CC(CC(=O)NC2CC2)C(=O)N1Cc1ccccc1 (centres undefined),-4,·,·,·,·
Cc1ccc(/C(N)=N/OC(=O)Oc2ccccc2)cc1,-5,5,-3,13,-5
COc1ccc(-c2coc3cc(O[C@@H]4O[C@H](CO)[C@@H](O)[C@H](O)[C@H]4O)ccc3c2=O)cc1,24,·,·,·,·
COc1cc(/C=C/c2ccc3cccc(OC)c3n2)c(OC(C)=O)c([N+](=O)[O-])c1,-2,5,16,21,16
Cc1ccc(C(=O)Nc2ccc3ccccc3c2)cc1,83*,19,·,·,·
Cn1c(=O)c2c(n(C)c1=O)n(C)c(=O)n2C,-1,·,·,·,·
COc1ccc(C(=O)O/N=C(\N)c2ccccn2)c(OC)c1,62*,40,·,45,·
Nc1ccc(-c2nc3cc(N)ccc3o2)cc1,48,0,·,·,·
Nc1ncnc2c(C3OC(CO)C(O)C3O)c[nH]c12 (centres undefined),88*,·,·,·,·
CCOC(=O)c1c2c(n(C)c1C)C(=O)C(=O)c1ccc(Br)cc1-2,97*,0,-1,·,-5
SMILES,C8 TRAIL sens,Platelet DG rel,STAT1 inh,PPC-1+TRAIL kill,STAT3 blocker
O=C(CN1C(=O)/C(=C/c2ccc(Cl)cc2)SC1=S)NC1C=CS(=O)(=O)C1 (centres undefined),-8,-10,·,·,·
Cc1ccccc1NC1=C/C(=N\S(=O)(=O)c2cccs2)c2ccccc2C1=O,90*,-8,-3,26,-38
Cc1ccc(NC(=O)c2ccccc2O)cc1,52*,16,-4,41,18
Cc1cc(-c2csc3nc[nH]c(=S)c23)cc(C)c1C,60*,-2,14,15,11
Cc1ccc(C(=O)O/N=C(\N)c2ccccn2)cc1,95*,104*,·,·,·
CN1CCN(c2ccc(NC(=O)c3cc4ccccc4o3)cc2)CC1,29,1,·,·,·

# Compound activity (PubChem BioAssay)
